The structures appear in SMILES notation. Values joined by “and” are separate entries in the source; they are usually repeats but may differ in a detail not shown here. Identical values can stand only once. Active and inactive are the calls of the source.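 How the source made its calls, unless noted: active means compounds whose cell count with miR-34 switched on is under 0.7 times the count with it off; inactive means the rest.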

The source of these data is PubChem BioAssay.

Experiment [1] in a line: P. berghei load reduction in hepatocytes – cell-based, HepG2, luciferase luminescence, HepG2 viability, primary screen (AID 624349; in the data active means parasite load remaining mostly below about 12%, no sharp cut-off; inactive means mostly above about 10%;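 further: 100% = mean of DMSO negative control wells on the same plate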). As to conditions: P. berghei liver stage in HepG2, luciferase luminescence, concentration not given here; parasite load remaining: stronger effect = lower value; viability: measured here: HepG2 viability without parasites.
Experiment [2] is described as follows: Wnt pathway potentiators raising nuclear beta-catenin – imaging, WNT3A-conditioned medium, mouse C2C12, NPC library, primary screen (AID 1117326; in the data active means nuclear beta-catenin stimulation mostly above about 4.2%, no sharp cut-off; inactive means mostly below about 10%). The following applies: stronger effect = higher value.
Experiment [3] can be described thus: stimulators of insulin release from INS-1E, primary screen, cell-based, 5 mM glucose, NPC library (AID 1117329;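 active means compound raises insulin release from rat beta cells at 5 mM glucose, no numeric limit stated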). As to conditions: rat INS-1E insulin secretion, at 10 µM, stronger effect = higher value.
A short description of experiment [4]: growth inhibition of GSK3B-pretreated HCT116 cells – cell-based, CellTiter-Glo, 0.2 to 20 µM (AID 1117336;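 active means compounds lowering colon cancer cell viability after pretreatment blocking the GSK3B kinase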). The following applies: HCT116 viability after GSK3B inhibitor, at 20 µM, stronger effect = higher value.
Experiment [5] in a line: inhibition of endothelial tube formation, primary screen, imaging, VEGF stimulated, CD31 staining, tube area, NPC library (AID 1117340;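 active means compound that reduces growth-factor-driven endothelial tube area in a mixed cell culture, no cutoff stated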). The following applies: VEGF-stimulated ADSC/ECFC co-culture, at 10 µM, stronger effect = higher value.
The nature of experiment [6]: GLP1 release stimulators, primary, NCI-H716, NPC library (AID 1117341;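 active means compound raises GLP1 secretion from the human gut endocrine cells, with no numeric limit stated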). As to conditions: NCI-H716 cells, at 10 µM, stronger effect = higher value.
Experiment [7] can be described thus: HCT116 colon cancer cell growth inhibition, primary screen, CellTiter-Glo luminescence, NPC library (AID 1117342;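 active means compounds that lower survival of HCT116 colon cancer cells in the luminescence readout, no numeric limit stated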). As to conditions: at 20 µM (top of the series). (In general: Cellular ATP, detected with luciferase, serves as a proxy for viable cell number.)
Experiment [8] in a line: reduced SW480 viability measured with CellTiter-Glo, NPC library, primary (AID 1117343;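 active means compounds that lower viability of the colon cancer cells in the luminescence readout, with no numeric limit stated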). The following applies: CellTiter-Glo luminescence; at 20 µM (top of the series) unless noted.
Experiment [9] is described as follows: NPC library primary testing for decreased DLD-1 cell viability via CellTiter-Glo (AID 1117346;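 active means compounds that lower survival of DLD-1 colon cancer cells in the luminescence readout, no cutoff given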). As to conditions: DLD-1 viability, CellTiter-Glo luminescence; at 20 µM (top of the series).
A short description of experiment [10]: viability loss with induced miR-34 in A549 – imaging, A549 dox-inducible miR-34, nuclei and caspase counts, primary screen (AID 1347080). The following applies: A549 miR-34 inducible, Hoechst nuclei count, 48 h.
A short description of experiment [11]: blockers of cellular phospholipid synthesis – cell-based, LOPAC library, screen 4, primary screen (AID 1347384; call rule not given here). As to conditions: animal cells, phospholipid biosynthesis inhibition screen; at 10 µM.
Experiment [12] in a line: MELAS cybrid and Rieske KO viability enhancers – cell-based, MELAS cybrids, Rieske KO mouse fibroblasts, CellTiter-Glo, primary screen (AID 1508586;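 active means mean z-score across replicates of 1.96 or higher in either the MELAS or the Rieske mutant cell line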;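 further: z relative to plate mean and SD of compound and empty wells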). The following applies: low glucose.
Experiment [13] can be described thus: galactose survival enhancers in mitochondrial complex I cybrids – cell-based, galactose medium, ATP luminescence, primary screen (AID 1645843;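 active means z-score of at least 1.8 in each of two replicates, scored against plate mean and spread of sample wells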;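 further: positive z means more ATP and so rescue of galactose-driven cybrid death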). As to conditions: complex I mutant cybrid cells, 72 h, stronger effect = higher value.
The mark [14] stands for this setting: stronger effect = lower value, cell number ratio, induced over uninduced.
The mark [15] stands for this setting: measured here: relative caspase fold change +Dox/-Dox.
Where [16] appears, read: measured here: total cells with miR-34 induction, stronger effect = lower value.
The mark [17] stands for this setting: measured here: total cells without miR-34 induction.
Where [18] appears, read: MELAS cybrid survival, CellTiter-Glo 48 h, stronger effect = higher value.
Where [19] appears, read: Rieske KO mouse fibroblast survival, CellTiter-Glo 72 h.

For the molecule `Cc1nc2c([nH]1)c(=O)n(C)c(=O)n2Cc1ccco1`, the parasite load remaining in experiment [1] was 89.1% (inactive). The viability in experiment [1] came to 184%. The nuclear beta-catenin stimulation was -1.1% (inactive) in experiment [2] (at 10 µM) and -0.9% in [2] (stimulation, at 2 µM). Besides, the insulin secretion stimulation in experiment [3] was 5.4% (inactive). The viability decrease in experiment [4] was 4.7% (inactive). Moreover, the tube area decrease in [5] is -13.8% (inactive). In addition, in experiment [6], the GLP1 secretion stimulation was 2.9% (inactive). Besides, the inhibition of viability in experiment [7] was 4.7% (inactive). In addition, the viability decrease (inhibition) is 11.9% (inactive) in [8] and 11.1% (inactive) in experiment [9]. Further, the fold change in [10] (setting [14]) is 0.936 (inactive) and 0.904 (inactive); in experiment [10] (setting [15]), 1.31 and 1.1. The cell count in experiment [10] (setting [16]) was 10100 and 8410; in [10] (setting [17]), 10800 and 9310. The molecule was classed as inactive in experiment [11]. Further, the z-score in experiment [12] (setting [18]) was 0.342 (inactive); in [12] (setting [19]) it was -0.476; in experiment [13] it was 0.455 (inactive) and 1.9 (inactive).
Consider `CCC(=O)c1ccc2c(c1)N(CCCN(C)C)c1ccccc1S2`, for which the nuclear beta-catenin stimulation is 0.3% (inactive) in experiment [2] (at 10 µM) and -0.2% in experiment [2] (stimulation, at 2 µM). Also, the insulin secretion stimulation in experiment [3] was 33.8% (active). Also, the viability decrease in experiment [4] is 24.5% (inactive). In [5], the tube area decrease was 48.9% (active). Besides, in [6], the GLP1 secretion stimulation was -2.4% (inactive). Besides, the inhibition of viability in experiment [7] is 46.9% (inactive). For the same molecule, the viability decrease (inhibition) in experiment [8] was 65.1% (active); in experiment [9], 20.4% (inactive). Further, the values for the fold change in experiment [10] (setting [14]) and in [10] (setting [15]) were 0.872 (inactive) and 0.831, respectively. In addition, the values for the cell count in experiment [10] (setting [16]) and in [10] (setting [17]) were 1900 and 2180, respectively. In addition, in [11], the call was inactive. Moreover, in experiment [13], the z-score was -1.19 (inactive).
`CCN1CCc2nc(N)oc2CC1`: the nuclear beta-catenin stimulation was -1.7% (inactive) in experiment [2] (at 10 µM) and 0.3% in experiment [2] (stimulation, at 2 µM). Besides, the insulin secretion stimulation in experiment [3] was 0.4% (inactive). Besides, in experiment [4], the viability decrease is 2.7% (inactive). Moreover, the tube area decrease in [5] was 1.7% (inactive). Further, the GLP1 secretion stimulation in experiment [6] is -1.2% (inactive). The inhibition of viability in experiment [7] was 5.2% (inactive). The viability decrease (inhibition) in experiment [8] is -29.1% (inactive); in [9], -18% (inactive). Moreover, the fold change was 1.02 (inactive) in [10] (setting [14]) and 1.71 in experiment [10] (setting [15]). The cell count in [10] (setting [16]) was 10300; in [10] (setting [17]), 10100. In experiment [11], the result was inactive. Further, the z-score in [13] was 0.29 (inactive).
As to `CCCCCCCCCCCCCCC[C@H](O)[C@@H](N)CO`, the nuclear beta-catenin stimulation in experiment [2] (at 10 µM) was 43.1% (active); in experiment [2] (stimulation, at 2 µM) it was 1.5%. For the same molecule, the insulin secretion stimulation in experiment [3] is 1% (inactive). The viability decrease in [4] is 72.1% (active). For the same molecule, in experiment [5], the tube area decrease is 17.5% (inactive). In addition, the GLP1 secretion stimulation in experiment [6] is 7.7% (inactive). For the same molecule, the inhibition of viability in experiment [7] is 69.8% (active). Besides, the viability decrease (inhibition) in experiment [8] was 143% (active); in experiment [9], 104% (active). Further, the results for the fold change in experiment [10] (setting [14]) and in experiment [10] (setting [15]) were 0.915 (inactive) and 1.42, respectively. For the same molecule, the cell count in experiment [10] (setting [16]) turned out to be 5120; in experiment [10] (setting [17]), 5600.
Turning to `CSc1ccc(C(=O)c2[nH]c(=O)[nH]c2C)cc1`, the nuclear beta-catenin stimulation was 0.3% (inactive) in experiment [2] (at 10 µM) and 0.1% in experiment [2] (stimulation, at 2 µM). Further, the insulin secretion stimulation in experiment [3] was 1.4% (inactive). The viability decrease in [4] was -6.3% (inactive). The tube area decrease in experiment [5] is -15.1% (inactive). The GLP1 secretion stimulation in experiment [6] is 0.1% (inactive). Besides, in experiment [7], the inhibition of viability was -7% (inactive). The viability decrease (inhibition) in [8] is 29% (inactive); in experiment [9], 9.15% (inactive). The values for the fold change in experiment [10] (setting [14]) and in [10] (setting [15]) were 0.968 (inactive) and 1.32, respectively. For the same molecule, the cell count in experiment [10] (setting [16]) was found to be 8650; in experiment [10] (setting [17]), 8940. The molecule was classed as inactive in [11]. In experiment [13], the z-score is 0.31 (inactive).
Turning to `CCn1c(=O)c2c(nc(C=Cc3ccc(OC)c(OC)c3)n2C)n(CC)c1=O`, the nuclear beta-catenin stimulation was -0.2% (inactive) in [2] (at 10 µM) and -0.6% in experiment [2] (stimulation, at 2 µM). Besides, the insulin secretion stimulation in [3] is -0.7% (inactive). For the same molecule, the viability decrease in experiment [4] was -2.3% (inactive). Moreover, the tube area decrease in experiment [5] was 14.4% (inactive). For the same molecule, in [6], the GLP1 secretion stimulation was -3% (inactive). For the same molecule, the inhibition of viability in experiment [7] is -3.5% (inactive). The viability decrease (inhibition) in experiment [8] is 4.6% (inactive); in experiment [9], -22% (inactive). In addition, the results for the fold change in experiment [10] (setting [14]) and in experiment [10] (setting [15]) were 0.891 (inactive) and 0.866, respectively. In addition, the cell count in experiment [10] (setting [16]) turned out to be 8640; in experiment [10] (setting [17]), 9700. The z-score is 0.103 (inactive) in experiment [12] (setting [18]) and 0.0933 in experiment [12] (setting [19]).

As usually defined, the viability is a read-out of living cells in per cent, often relative to untreated cells.
